# APP 5UTR inh = inhibitors of APP translation via 5'UTR reporter, primary screen, APP 5'UTR luciferase, SH-SY5Y cells. SH-SY5Y APP 5'UTR-luciferase reporter, luminescence. inhibition, % at 2 µM. hit rate 0.82% among 190,000. AID 1285, 2008;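 active = inhibition above a set limit, derived from the sample mean plus 3 SD, cut at about 45% in these data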
# aSyn 5UTR inh = MLPCN primary screen, SNCA 5' untranslated region; hit rate 0.82% among 300,000; AID 1813, 2009; alpha-synuclein 5'UTR reporter, inhibitor activity; inhibition, % (tested at 7.5 µM); in the data active = inhibition above about 60%;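 note: H4 neuroglioblastoma cells stably carrying SNCA 5'UTR luciferase fusion; 0% = DMSO wells and 100% = positive control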
# IEC-6 tox-1 = cytotoxicity in IEC-6 intestinal epithelial cells, primary screen, cytotoxicity control for KLF5 inhibitor project, cell-based, luminescence. IEC-6 cytotoxicity, luminescence viability. inhibition, % at 5 µM. hit rate 0.78% among 290,000. AID 1825, 2009;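 note: 0% = plate median of test compound wells and 100% = cytotoxic reference compound wells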
# Ba/F3 V617F tox = reduced viability of JAK2V617F-dependent Ba/F3 cells, primary screen, JAK2V617F inhibitor project, cell-based, Ba/F3 EpoR-JAK2V617F, luminescence. AID 1446, 2008. inhibition, % at 5.6 µM. ATP luminescence. hit rate 1.1% among 220,000;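 active = inhibition above the campaign mean plus 3 SD over all tested compounds, cut at about 24% in these data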;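 note: cytokine-independent growth of Ba/F3 cells driven by EpoR plus mutant JAK2; 0% = DMSO-treated cells and 100% = JAK inhibitor I control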
# KLF5 inh = KLF5 expression inhibitors, primary screen, DLD-1 cells, luminescence; hit rate 0.23% among 290,000; inhibition, % at 5 µM; DLD-1 KLF5 promoter-luciferase reporter; AID 1700, 2009;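 active = inhibition above a per-plate limit of that plate's mean compound inhibition plus 3 SD, cut at about 60% in these data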;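 note: 0% = DMSO wells and 100% = LY294002 at 200 µM; higher means less KLF5 promoter-driven luciferase light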
# BaF3 parental = parental Ba/F3 cell viability inhibition, counter-screen for JAK2V617F inhibitor project, murine pro-B, CellTiter-Glo luminescence; CellTiter-Glo ATP luminescence; inhibition, % at 5.6 µM; hit rate 1.1% among 220,000;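 active = inhibition above a per-campaign cutoff, the mean inhibition of all tested compounds plus 3 SD, cut at about 27% in these data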;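 note: 0% = DMSO wells and 100% = JAK Inhibitor I control wells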
# KLF5 confirm = KLF5 expression inhibitors, confirmation, DLD-1 cells, luminescence; DLD-1 KLF5 promoter firefly luciferase reporter; inhibition, % at 4 µM; shares compounds with KLF5 inh; hit rate 79% among 610;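 active = inhibition above a set limit taken from the earlier primary screen, cut at about 63% in these data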;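 note: 0% = DMSO wells and 100% = LY294002 at 200 µM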
# IEC-6 tox-2 = cytotoxicity in rat IEC-6 cells, cytotoxicity control for KLF5 inhibitor project, cell-based, luminescence, triplicate | shares compounds with KLF5 inh | IEC-6 rat intestinal cells, viability luminescence | inhibition, % at 4 µM | hit rate 56% among 610 | AID 1905, 2009; in the data active = inhibition above about 23%;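 note: cells exposed to compounds for 48 hours before viability read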
# IEC-6 tox confirm = cytotoxic compounds in IEC-6 epithelial cells, confirmation, cytotoxicity control, cell-based, luminescence; shares compounds with IEC-6 tox-1; IEC-6 rat intestinal epithelial viability; inhibition, % at 5 µM; hit rate 63% among 1,900; AID 1907, 2009;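 note: 0% = vehicle and 100% = reference cytotoxic drug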
# The depositor's hits bear a star; / = not tested or not shown. A selection: hits, their analogues and other compounds. The true share with any hit is near 2.2%. Cut-off read from the data, not from the text of the source, unless noted: active = inhibition above about 22%; inactive = the rest.
SMILES,APP 5UTR inh,aSyn 5UTR inh,IEC-6 tox-1,Ba/F3 V617F tox,KLF5 inh,BaF3 parental,KLF5 confirm,IEC-6 tox-2,IEC-6 tox confirm
COc1ccc(NC(=O)/C(Cl)=C(/Cl)S(=O)Cc2ccccc2)cn1 (stereo not given),/,120.9*,100.4*,99.2*,96.3*,102.3*,106.6*,73.0*,89.8*
Cc1cc(NC(=O)COc2ccc(C(C)(C)C)cc2)no1,/,-22.0,-10.2,/,-13.4,/,/,/,/
Cc1c(C(=O)OCCOC(C)C)[nH]c2c1C(=O)CC(c1ccco1)C2 (stereo not given),96.1*,36.5,89.1*,80.7*,76.9*,85.8*,85.2*,67.0*,60.1*
C#CCn1cc(/C=N/NC(=O)COc2cccc3cccnc23)c2ccccc21,-13.0,-37.9,8.2,3.5,-32.6,9.2,/,/,/
CS(=O)(=O)c1nc(-c2ccc(Br)cc2)cc(-c2ccccc2)c1C#N,2.5,-3.0,-0.6,0.9,-30.3,4.5,/,/,/
COc1cccc(N2CCN(C(=O)c3ccc(CS(=O)c4ccccc4Cl)o3)CC2)c1 (stereo not given),/,110.4*,89.9*,/,74.5*,/,84.2*,62.4*,60.0*
Cc1cccc(N(C)S(=O)(=O)c2ccc(-c3cc(C)no3)s2)c1,/,87.9*,77.5*,/,74.5*,/,74.3*,55.1*,53.4*
O=C(c1ccc(Br)cc1)c1cc([N+](=O)[O-])ccc1N1CCCCC1,95.0*,91.5*,86.9*,82.6*,84.4*,78.9*,82.3*,63.1*,59.7*
Cc1cccc(N2CCN(C(=O)c3ccc(CS(=O)(=O)c4ccccc4C)o3)CC2C)c1 (stereo not given),95.9*,96.9*,76.5*,74.6*,89.5*,76.9*,75.0*,53.2*,47.8*
CC(C)(C)C1CCC(OC(=O)CN2CCOCC2)CC1 (stereo not given),-15.8,-107.9,-0.9,-0.1,9.9,4.2,/,/,/
O=S(=O)(O)c1cccc2c(N=Nc3ccc(O)c4ncccc34)cccc12,/,8.5,-6.1,/,-20.0,/,/,/,/
COc1cc2c(c(OC)c1OC)-c1ccc(OC)c(=O)cc1[C@@H](NC(C)=O)CC2,/,95.7*,95.5*,/,79.2*,/,87.5*,81.1*,83.1*
Cc1ccc(C(=O)c2cc([N+](=O)[O-])ccc2N2CCOCC2)c(C)c1,94.0*,97.7*,90.6*,75.5*,73.6*,83.8*,83.8*,70.2*,58.8*
COc1ccc2[nH]c(C(=O)N/N=C/c3ccc(OC)c(O)c3)cc2c1,/,-31.1,30.3*,/,65.0*,/,68.6*,2.2,10.1
CCN(c1cccc(C)c1)S(=O)(=O)c1ccc(-c2cc(C)no2)s1,/,26.3,66.7*,/,72.0*,/,59.4,37.2*,37.0*
O=S(=O)(NCc1ccc(F)cc1)c1ccc(-c2cnc(C3CC3)o2)cc1,/,2.3,5.0,/,-24.7,/,/,/,/
CCN(CC)c1ccc2c(cc1=O)[C@@H](NC)CCc1cc(OC)c(OC)c(OC)c1-2,/,107.2*,85.0*,/,70.1*,/,91.5*,80.7*,75.9*
CCCCn1c(N)c(N(CCOC)C(=O)c2cccc(S(=O)(=O)N(CC)c3ccccc3)c2)c(=O)[nH]c1=O,/,-3.9,/,/,/,/,/,/,/
CNc1cc(-n2nc(C)cc2-c2ccccc2)ncn1,-6.0,27.4,6.9,-1.9,-17.5,1.7,/,/,/
O=C(c1cc([N+](=O)[O-])ccc1N1CCOCC1)N1CCN(c2ccccc2)CC1,/,91.4*,90.3*,/,81.8*,/,89.9*,72.7*,62.1*
Cc1ccc2[nH]c(C(=O)N/N=C/c3ccccc3O)c(C)c2c1,/,-2.3,97.9*,/,71.5*,/,69.5*,17.1,53.7*
Cc1cc(C)c(C#N)c(N2CCN(c3ccc(F)cc3)CC2)n1,/,-0.4,3.1,/,2.8,/,/,/,/
C=CCc1cccc(/C=N/NC(=O)C(C)Nc2ccc(C)cc2)c1O (stereo not given),33.3,0.4,5.6,-2.7,-1.4,6.4,/,/,/
COc1ccc(NC(=O)c2ccc3c(=O)n(-c4ccc(OC)cc4OC)c(=S)[nH]c3c2)cc1,-1.7,-4.7,-1.4,-2.4,-24.3,1.5,/,/,/
CCOC(=O)c1[nH]c2c(c1C)C(=O)CC(c1ccco1)C2 (stereo not given),95.8*,73.3*,88.6*,87.1*,82.6*,88.0*,90.3*,66.0*,63.1*
SMILES,APP 5UTR inh,aSyn 5UTR inh,IEC-6 tox-1,Ba/F3 V617F tox,KLF5 inh,BaF3 parental,KLF5 confirm,IEC-6 tox-2,IEC-6 tox confirm
N#CC1=C2SCC(O)(c3ccccc3)N2C(=O)CC1c1cccs1 (stereo not given),90.8*,/,82.4*,74.4*,72.1*,75.2*,74.4*,62.2*,55.5*
O=C(COc1ccccc1-c1ccccc1)N/N=C/c1ccncc1,-19.0,18.7,1.7,-4.1,2.5,-0.4,/,/,/
Cc1c(C(=O)OCc2ccccc2)[nH]c2c1C(=O)CC(c1ccco1)C2 (stereo not given),94.3*,34.3,80.7*,68.0*,77.2*,73.2*,80.5*,56.0*,52.4*
CCn1c(C)nc2cc(-c3nc4n(n3)Cc3ccccc3-4)ccc21,84.7*,86.6*,32.6*,48.0*,112.4*,42.4*,110.3*,38.6*,42.9*
COc1cc2c(c(OC)c1OC)-c1ccc(N(C)CC(OC)OC)c(=O)cc1[C@@H](NC(C)=O)CC2,/,84.1*,92.4*,/,86.0*,/,86.2*,61.0*,66.3*
COc1cc2c(c(OC)c1OC)-c1ccc(OC)c(=O)cc1[C@@H](N(C)CC#CCO)CC2,/,87.2*,93.0*,/,81.2*,/,92.4*,74.6*,74.4*
COc1cccc(N2CCN(C(=O)c3ccc(CS(=O)c4ccccc4C)o3)CC2)c1 (stereo not given),/,108.0*,78.5*,/,67.9*,/,74.7*,63.8*,57.5*
COc1cc(C2SCC(=O)N2Cc2ccccc2)ccc1O (stereo not given),/,-11.6,2.5,/,-28.1,/,/,/,/
Cc1cccc(-n2ncc3c(N4CCCC4)ncnc32)c1,-137.7,29.3,2.5,5.5,-121.7,8.9,/,/,/
CCc1c(C)nc2ncnn2c1Nc1ccc(C)cc1,/,13.5,9.5,/,-13.7,/,/,/,/
CC(=O)c1cccc(NC(=O)C(C)OC(=O)Cc2n[nH]c(=O)c3ccccc23)c1 (stereo not given),/,-21.6,-4.4,/,-28.8,/,/,/,/

# Screening data from PubChem.
